PubChem BioAssay (NCATS)
Inconclusive results are not listed. Where a call stands in place of a potency, no number is given. The source made the active and inactive calls. Calls come from the whole dose curve; as a rule, active = well fitted curve in the direction sought with a large enough effect; inconclusive = small, poorly fitted or top-dose-only effect, or another doubt; inactive = no such curve, though single readings can be large; an effect the other way counts as inactive or inconclusive.

Tests used:
[1] = qHTS to identify inhibitors of the type 1 interferon - major histocompatibility complex class I in skeletal muscle: primary screen against the NCATS LOPAC collection (AID 1347405);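 note: lytic HiBiT luminescence reporting HLA-B protein level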
In short: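 Luminescence from HiBiT fused to endogenous HLA-B in CRISPR-engineered human myoblasts served as the read-out. Cells received 4.0 ng/ml IFN-beta plus compound (seven concentrations, 1:4.3 steps, highest 46 uM final) for 24 hrs before lytic detection.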

[2] = qHTS for inhibitors of adenylyl cyclases using a fission yeast platform: a pilot screen against the NCATS LOPAC library (AID 1347410)
In short: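 GFP from fbp1-GFP reporter, read by Acumen laser cytometry, indicates AC inhibition in fission yeast expressing AC9, GNAS and PDE4D2. Cells grown 18 h in the dark at 30C with compounds, final up to 57 uM.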

[3] = Validation qHTS assay for inhibitors of Activation Induced Cytidine Deaminase (AID): UDG Counterscreen signal (AID 1347427); note: potency is the fitted concentration of half-maximal effect
In short: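 Counterscreen read of UDG activity (2 U/mL, 4/3x) in the FRET deamination format with AID (1 uM, 4/3x), DJC20/DJC23 substrates (250 nM, 4x), 4 h at room temperature. NaOH stop, fluorescence at 560 ex/665 em.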

| Compound | Potency [1] | outcome [2] | Potency [3] |
| --- | --- | --- | --- |
| CO/N=C(\C(=O)N[C@@H]1C(=O)N2C(C(=O)O)=C(COC(C)=O)CS[C@H]12)c1csc(N)n1 | inactive | inactive | inactive |
| O=C(O)CNC(=O)C(CS)Cc1ccccc1 (configuration not stated) | inactive | inactive | inactive |
| Nc1nc(SCc2ccc([N+](=O)[O-])cc2)c2ncn([C@@H]3O[C@H](CO)[C@@H](O)[C@H]3O)c2n1 | inactive | inactive | inactive |
| CNCC[C@H](Oc1ccc(C(F)(F)F)cc1)c1ccccc1 | inactive | inactive |  |
| NC(N)=NC(=O)c1nc(Cl)c(N2CCCCCC2)nc1N | inactive | inactive | inactive |
| CC(C)NC[C@@H](O)c1ccc(O)c(O)c1 | inactive | inactive | inactive |
| NO | inactive | inactive | 56.2 µM (active) |
| NCCCCC(=O)O | inactive | inactive | inactive |
| O=C(c1ccc(OCCCc2cnc[nH]2)cc1)C1CC1 | inactive | inactive | inactive |
| O=c1[nH]c2cc(C(F)(F)F)ccc2n1-c1cc(C(F)(F)F)ccc1O | inactive | inactive | inactive |
| Oc1ccc(C2CNCc3sccc32)cc1O (configuration not stated) | inactive | inactive | inactive |
| CC(C)(C=O)Cc1cc(C(C)(C)C)c(O)c(C(C)(C)C)c1 | inactive | inactive | inactive |
| NCCSSCCN | inactive | inactive | inactive |
| CN1C2CC(OC(=O)[C@H](CO)c3ccccc3)CC1C1OC12 (some centres not stated) | inactive | inactive | inactive |
| C=CC(N)CCC(=O)O (configuration not stated) | inactive | inactive | inactive |
| OC[C@H]1O[C@@H](n2cnc3c(NC4CCCC4)ncnc32)[C@H](O)[C@@H]1O | inactive | inactive | inactive |
